The values that follow come from PubChem BioAssay.

Test [1] can be described thus: rapamycin-like changes in RPL19A-GFP expression – cell-based, S. cerevisiae, multiplex flow cytometry, primary screen (AID 1862; in the data active = percent of DMSO control GFP below about 86%;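 also: lower values mimic rapamycin by blocking the RPL19A rise seen in DMSO cells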). The settings on record: S. cerevisiae RPL19A-GFP strain, flow cytometry fluorescence, 3 h; at 10 µM; stronger effect = lower value. On the technique in general: In flow cytometry, cells or beads pass a laser one at a time.
The nature of test [2]: TOR pathway GLN3 branch reporter MEP2-GFP changes – S. cerevisiae, multiplex flow cytometry, primary screen (AID 1867;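 active = GFP response, as percent of the DMSO control, above the screen-wide mean plus 3 SD, about 139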;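 also: median GFP channel fluorescence of barcode-gated MEP2-GFP cells measured by flow cytometry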). The settings on record: S. cerevisiae MEP2-GFP strain, 3 h, at 10 µM, stronger effect = higher value, 100% means same as DMSO wells.
The nature of test [3]: TOR pathway RTG branch CIT2 reporter changes – S. cerevisiae, GFP fusion, multiplex flow cytometry, primary screen (AID 1870;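 active = percent response above a set limit, the screen-wide mean plus 3 SD, cut at about 130% in these data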;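 also: barcoded CIT2-GFP strain pooled with four other GFP strains with rapamycin as positive control; median GFP fluorescence per well over plate mean of DMSO wells so 100% = DMSO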). Conditions: S. cerevisiae CIT2-GFP expression, 3 h, at 10 µM, stronger effect = higher value.
Test [4] in a line: TOR pathway LAP4-GFP level changes – S. cerevisiae, multiplex flow cytometry, primary screen (AID 1873). The settings on record: S. cerevisiae LAP4-GFP expression, 3 h, at 10 µM, stronger effect = higher value.
Test [5] can be described thus: yeast AGP1-GFP level changes, GLN3 branch – cell-based, multiplex flow cytometry, S. cerevisiae, primary screen (AID 1887;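 active = GFP signal above the screen-wide mean plus 3 SD, that is over about 124.5% of the solvent control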;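 also: AGP1-GFP fusion strain of S. cerevisiae within a five-strain barcoded multiplex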). Conditions: 3 h, at 10 µM, stronger effect = higher value.
Test [6] in a line: reduced mouse 2C T cell binding to pMHC/ICAM-1 vesicles – MLPCN validation set, flow cytometry, LFA-1/ICAM-1 modulator project, pilot screen (AID 2523;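 active = response below a set limit, under 55% cells CD8-positive and vesicle-bound, and CD8 cells' 90th-percentile brightness under 279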;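 as to vesicle binding response: mean PE anti-B7-1 fluorescence of CD8+ cells relative to row control; 100% = QL9-loaded vesicles with DMSO vehicle in the same plate row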). Conditions: 2C mouse CD8+ T cells, at 7 µM, stronger effect = lower value; double positive events: measured here: CD8+/vesicle+ event percentage.
The target of test [7] is Integrin beta-1 (Homo sapiens) + Integrin alpha-4 (Homo sapiens) (UniProt P13612+P05556). Description: alpha4beta1 integrin LIBS antibody binding reduction – U937 cells, HUTS-21 mAb, flow cytometry, validation set, VLA-4 allosteric modulator project, pilot screen (AID 2674;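 active = inhibition above 50%, about 3 SD of the validation set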;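 also: antibody binding induced by the VLA-4 ligand LDV present at three times its Kd; 0% = LDV ligand with antibody and no compound and 100% = antibody without LDV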). The settings on record: HUTS-21 LIBS mAb binding, at 6.7 µM, stronger effect = higher value, binding induced by LDV ligand.
Integrin beta-1 (Homo sapiens) + Integrin alpha-4 (Homo sapiens), sequence (P05556 whole entry, looked up): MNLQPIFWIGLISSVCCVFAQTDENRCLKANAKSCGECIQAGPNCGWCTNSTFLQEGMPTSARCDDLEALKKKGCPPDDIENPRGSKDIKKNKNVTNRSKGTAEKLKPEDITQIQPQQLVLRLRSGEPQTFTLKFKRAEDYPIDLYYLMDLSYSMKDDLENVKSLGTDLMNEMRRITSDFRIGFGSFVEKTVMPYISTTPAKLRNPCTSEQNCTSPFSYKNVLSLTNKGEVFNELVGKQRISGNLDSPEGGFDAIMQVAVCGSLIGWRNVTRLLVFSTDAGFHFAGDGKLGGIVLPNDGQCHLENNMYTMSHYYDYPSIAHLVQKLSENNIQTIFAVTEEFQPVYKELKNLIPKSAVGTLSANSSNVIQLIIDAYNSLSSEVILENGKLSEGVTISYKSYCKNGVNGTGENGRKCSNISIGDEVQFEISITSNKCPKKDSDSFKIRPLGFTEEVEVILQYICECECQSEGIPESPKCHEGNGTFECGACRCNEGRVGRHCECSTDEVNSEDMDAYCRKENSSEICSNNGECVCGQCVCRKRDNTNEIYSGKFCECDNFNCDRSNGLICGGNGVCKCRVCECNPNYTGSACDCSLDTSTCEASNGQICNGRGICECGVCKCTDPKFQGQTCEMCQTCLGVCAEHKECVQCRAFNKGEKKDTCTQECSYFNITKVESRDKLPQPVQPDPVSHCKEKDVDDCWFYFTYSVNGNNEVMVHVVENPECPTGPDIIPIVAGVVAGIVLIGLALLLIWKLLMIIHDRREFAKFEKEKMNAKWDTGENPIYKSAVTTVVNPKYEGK
Integrin beta-1 (Homo sapiens) + Integrin alpha-4 (Homo sapiens), sequence (P13612 whole entry, looked up): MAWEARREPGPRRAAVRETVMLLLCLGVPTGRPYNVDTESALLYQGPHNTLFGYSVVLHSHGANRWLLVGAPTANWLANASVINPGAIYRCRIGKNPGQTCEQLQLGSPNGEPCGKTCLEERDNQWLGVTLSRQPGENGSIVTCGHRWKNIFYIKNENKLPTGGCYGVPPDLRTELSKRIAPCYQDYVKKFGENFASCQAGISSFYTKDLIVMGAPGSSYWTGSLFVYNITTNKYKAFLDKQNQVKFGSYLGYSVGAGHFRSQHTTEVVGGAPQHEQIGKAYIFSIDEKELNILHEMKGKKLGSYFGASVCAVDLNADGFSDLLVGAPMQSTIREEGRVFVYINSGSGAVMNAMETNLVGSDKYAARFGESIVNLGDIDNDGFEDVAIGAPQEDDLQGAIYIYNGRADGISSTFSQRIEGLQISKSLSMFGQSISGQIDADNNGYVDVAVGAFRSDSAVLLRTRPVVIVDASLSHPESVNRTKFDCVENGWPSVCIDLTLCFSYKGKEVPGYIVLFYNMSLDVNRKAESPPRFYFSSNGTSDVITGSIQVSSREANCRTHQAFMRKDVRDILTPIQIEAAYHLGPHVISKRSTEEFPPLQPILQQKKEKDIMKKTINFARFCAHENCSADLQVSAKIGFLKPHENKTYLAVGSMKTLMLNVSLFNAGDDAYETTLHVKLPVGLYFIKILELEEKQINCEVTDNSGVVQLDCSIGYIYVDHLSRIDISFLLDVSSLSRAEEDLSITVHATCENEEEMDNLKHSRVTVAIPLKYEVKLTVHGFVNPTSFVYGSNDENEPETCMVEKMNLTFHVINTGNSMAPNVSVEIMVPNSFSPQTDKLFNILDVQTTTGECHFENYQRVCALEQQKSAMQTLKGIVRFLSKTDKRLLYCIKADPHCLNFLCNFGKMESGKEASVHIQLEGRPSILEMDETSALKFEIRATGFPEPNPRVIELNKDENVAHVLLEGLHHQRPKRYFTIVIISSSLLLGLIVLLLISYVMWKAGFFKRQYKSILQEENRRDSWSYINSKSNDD

A short description of test [8]: calorie-restriction mimetic ROS inhibitors, yeast – validation compound set, pilot screen (AID 2706;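 active = superoxide response below 65% of plate, a cut near 3 SD across the whole screen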;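 also: yeast exposed to compound for one week at 30 degrees C before staining; 100% = mean of all compound wells on the same plate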). The settings on record: S. cerevisiae aging, superoxide DHE fluorescence; at 10 µM; stronger effect = lower value.
Test [9] concerns the target Beta-adrenergic receptor kinase 1 (Homo sapiens) (UniProt P25098). Description: GRK2 binders displacing RNA aptamer, biochemical, validation, human GRK2, bead flow cytometry (AID 488806;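 active = aptamer binding inhibition above 30%, about 3 SD of noise from non-fluorescent compounds; inactive = inhibition at or below 30%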). Conditions: bead-bound GRK2, FAM-aptamer displacement, at 10 µM, stronger effect = higher value.
In test [10] the target is Beta-2 adrenergic receptor (Homo sapiens) (UniProt P07550). Description: agonist-induced loss of surface beta2AR – cell-based, FAP fluorogen, flow cytometry, validation set, pilot screen (AID 504459;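 active = percent response above 42, roughly 3 SD of non-fluorescent test compounds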;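 also: agonist-driven loss of surface beta2AR via internalization measured by FAP dye flow cytometry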). The settings on record: Am2.2-beta2AR cells, at 10 µM, stronger effect = higher value.
Beta-2 adrenergic receptor (Homo sapiens), sequence (P07550 whole entry, looked up): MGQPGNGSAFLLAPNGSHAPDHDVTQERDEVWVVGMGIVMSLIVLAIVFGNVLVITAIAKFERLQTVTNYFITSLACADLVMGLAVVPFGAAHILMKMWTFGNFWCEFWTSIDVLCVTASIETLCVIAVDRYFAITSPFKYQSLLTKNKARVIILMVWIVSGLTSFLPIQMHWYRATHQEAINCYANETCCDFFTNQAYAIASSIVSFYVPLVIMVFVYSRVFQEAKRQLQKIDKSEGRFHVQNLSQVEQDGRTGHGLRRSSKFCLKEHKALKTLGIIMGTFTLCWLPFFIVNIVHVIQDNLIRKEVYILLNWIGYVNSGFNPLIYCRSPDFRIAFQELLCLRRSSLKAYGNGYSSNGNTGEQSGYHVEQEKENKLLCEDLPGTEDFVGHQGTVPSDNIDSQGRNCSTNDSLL
The target in test [11] is AP-2 complex subunit beta (Homo sapiens) (UniProt P63010). Description: beta-arrestin/AP2 interaction blockers – biochemical, validation set, GST-AP2 beads, flow cytometry, pilot screen (AID 504541;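 active = inhibition above 54%, about 3 SD of non-fluorescent compounds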;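 also: AP2 carries R879A mutation and is captured from E. coli lysate; bead-bound FITC arrestin peptide fluorescence measuring arrestin peptide binding to AP2; 0% = DMSO wells and 100% = excess unlabeled arrestin peptide control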). Conditions: FITC arrestin peptide, at 10 µM, stronger effect = higher value, AP2 beta2 appendage fragment, R879A mutant.
AP-2 complex subunit beta (Homo sapiens), sequence (P63010 whole entry, looked up, the tested form may be a part, one chain of several): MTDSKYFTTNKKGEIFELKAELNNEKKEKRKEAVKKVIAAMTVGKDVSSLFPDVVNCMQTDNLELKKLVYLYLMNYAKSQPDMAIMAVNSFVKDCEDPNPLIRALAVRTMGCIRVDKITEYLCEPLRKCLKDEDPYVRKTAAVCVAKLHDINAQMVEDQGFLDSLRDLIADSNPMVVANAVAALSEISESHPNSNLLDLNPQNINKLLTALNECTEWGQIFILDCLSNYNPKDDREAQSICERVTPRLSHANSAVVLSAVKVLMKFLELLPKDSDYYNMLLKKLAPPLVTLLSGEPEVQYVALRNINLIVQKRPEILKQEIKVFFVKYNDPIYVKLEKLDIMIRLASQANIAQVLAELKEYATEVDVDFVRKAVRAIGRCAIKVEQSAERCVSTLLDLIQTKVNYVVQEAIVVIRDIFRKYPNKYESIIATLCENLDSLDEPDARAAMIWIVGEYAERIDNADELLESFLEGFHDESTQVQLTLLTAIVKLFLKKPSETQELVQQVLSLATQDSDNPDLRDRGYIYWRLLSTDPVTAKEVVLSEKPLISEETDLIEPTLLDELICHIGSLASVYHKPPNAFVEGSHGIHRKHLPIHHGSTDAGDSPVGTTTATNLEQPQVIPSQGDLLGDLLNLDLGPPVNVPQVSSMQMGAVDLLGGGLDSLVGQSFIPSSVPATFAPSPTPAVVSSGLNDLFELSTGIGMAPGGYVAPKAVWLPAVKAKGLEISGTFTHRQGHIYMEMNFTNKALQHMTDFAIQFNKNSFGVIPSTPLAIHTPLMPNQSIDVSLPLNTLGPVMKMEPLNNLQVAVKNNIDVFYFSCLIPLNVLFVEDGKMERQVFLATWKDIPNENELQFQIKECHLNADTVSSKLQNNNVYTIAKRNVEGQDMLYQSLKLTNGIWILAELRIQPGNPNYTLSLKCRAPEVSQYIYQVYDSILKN
Test [12] in a line: cytosolic pH regulators acting via V-ATPase – S. cerevisiae, pHLuorin, HTS validation (AID 504600; in the data active = response above about 15%;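 also: plate controls were DMSO for no effect and reference compound for full effect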). Conditions: V-ATPase proton transport, at 10 µM, stronger effect = higher value.
Test [13] relates to anti-desmoglein-3 scFv antibody binding to human DSG3. Description: blockers of pathogenic pemphigus antibody–desmoglein-3 binding – biochemical, validation compound set, bead-based, flow cytometry, pilot screen (AID 588368;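 active = binding below the plate cutoff, the plate median minus 3 SD, with a reading above zero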;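 also: signal is the median channel fluorescence of bead-bound GFP antibody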). Conditions: Protein G beads, DSG3-Fc, scFv-GFP binding, at 10 µM, stronger effect = lower value.
A short description of test [14]: Nile Red efflux blockade in pump-expressing yeast – validation compound set, multiplex, phenotypic, pilot screen (AID 588506;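 active = efflux inhibition above 0.42, the validation set average plus 4 SD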;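 also: Nile Red retained in cells so higher fluorescence means more efflux inhibition; 0 = negative control wells and 1 = enniatin B 25 µM full block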). The settings on record: S. cerevisiae pump-expressing triplex, Nile Red efflux flow cytometry; at 10 µM; stronger effect = higher value; the pumps come from Candida albicans.
In test [15] the target is ATP-binding cassette sub-family B member 6 (Homo sapiens) (UniProt Q9NP58). Put plainly: blockers of ABCB6-driven porphyrin uptake – K562-ABCB6 cells, flow cytometry, validation set, pilot screen (AID 588550;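 active = inhibition above the screen-wide mean plus 3 SD, about 51%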;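 also: 0% = DMSO wells and 100% = benzethonium chloride 70 µM positive control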). The settings on record: K562-ABCB6 porphyrin accumulation, 1 h, at 10 µM, stronger effect = higher value.
ATP-binding cassette sub-family B member 6 (Homo sapiens), sequence (Q9NP58 whole entry, looked up): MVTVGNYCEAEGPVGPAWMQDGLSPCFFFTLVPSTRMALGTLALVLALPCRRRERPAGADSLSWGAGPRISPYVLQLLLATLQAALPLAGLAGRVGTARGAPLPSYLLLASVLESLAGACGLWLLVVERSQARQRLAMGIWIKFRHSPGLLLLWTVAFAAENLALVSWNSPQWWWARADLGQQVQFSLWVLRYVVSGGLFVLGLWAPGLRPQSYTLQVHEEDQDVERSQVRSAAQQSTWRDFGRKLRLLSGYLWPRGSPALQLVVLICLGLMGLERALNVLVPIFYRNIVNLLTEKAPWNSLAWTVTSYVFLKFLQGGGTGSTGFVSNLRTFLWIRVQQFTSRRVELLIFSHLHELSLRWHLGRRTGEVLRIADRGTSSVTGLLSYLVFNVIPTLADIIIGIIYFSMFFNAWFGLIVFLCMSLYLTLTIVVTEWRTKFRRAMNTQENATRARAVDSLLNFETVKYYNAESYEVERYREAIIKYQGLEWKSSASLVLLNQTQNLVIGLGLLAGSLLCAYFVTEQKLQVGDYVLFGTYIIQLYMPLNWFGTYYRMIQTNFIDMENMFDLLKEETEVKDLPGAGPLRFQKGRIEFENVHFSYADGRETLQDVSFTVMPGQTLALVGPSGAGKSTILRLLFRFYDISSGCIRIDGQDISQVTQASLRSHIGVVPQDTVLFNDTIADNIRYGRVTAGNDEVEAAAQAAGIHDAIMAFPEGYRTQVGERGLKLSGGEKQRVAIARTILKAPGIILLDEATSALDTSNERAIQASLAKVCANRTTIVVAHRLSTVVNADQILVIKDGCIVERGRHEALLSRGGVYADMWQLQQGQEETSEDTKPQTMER
Test [16] is described as follows: AML differentiation inducers, ER-HoxA9 marrow cells – cell-based, GFP/MAC1 double positive, flow cytometry, validation set, primary screen (AID 588685;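 active = differentiation response of at least 50%, scaled between solvent and reference control, from cells with both markers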;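 also: compound exposure lasts four days before antibody staining and flow analysis; 0% = DMSO wells and 100% = 5 µM fulvestrant positive control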). The settings on record: stronger effect = higher value, normalized: vehicle 0, fulvestrant 100.

Inconclusive results are not listed. The source made the active and inactive calls.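 The calls were made as follows, unless noted: active = GFP signal, as percent of the solvent control, above the screen mean plus 3 SD, about 149; inconclusive = no reading because the compound's own fluorescence upset strain identification; inactive = the rest.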

Beta-adrenergic receptor kinase 1 (Homo sapiens), sequence (P25098 whole entry, looked up): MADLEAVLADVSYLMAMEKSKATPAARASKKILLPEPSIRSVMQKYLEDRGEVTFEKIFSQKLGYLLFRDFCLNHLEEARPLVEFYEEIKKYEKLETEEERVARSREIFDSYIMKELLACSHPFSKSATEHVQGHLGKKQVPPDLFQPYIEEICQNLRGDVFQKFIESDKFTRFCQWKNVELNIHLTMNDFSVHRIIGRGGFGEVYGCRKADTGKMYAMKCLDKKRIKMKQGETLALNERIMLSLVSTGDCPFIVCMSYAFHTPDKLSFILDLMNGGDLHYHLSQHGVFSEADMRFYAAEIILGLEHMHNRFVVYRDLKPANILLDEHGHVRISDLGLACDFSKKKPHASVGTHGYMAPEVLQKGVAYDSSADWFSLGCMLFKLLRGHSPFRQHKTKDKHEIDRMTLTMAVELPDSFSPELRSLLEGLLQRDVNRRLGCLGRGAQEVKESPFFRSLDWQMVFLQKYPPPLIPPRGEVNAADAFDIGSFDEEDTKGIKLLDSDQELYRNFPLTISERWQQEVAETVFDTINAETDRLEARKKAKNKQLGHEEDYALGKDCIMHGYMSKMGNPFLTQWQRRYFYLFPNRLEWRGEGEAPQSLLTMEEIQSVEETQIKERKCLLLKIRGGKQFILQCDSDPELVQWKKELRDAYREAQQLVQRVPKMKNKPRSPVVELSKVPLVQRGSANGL

On to `CCc1cc(=O)oc2cc3occ(-c4ccc(OC)c(F)c4)c3cc12`, for which the percent of DMSO control GFP in [1] was 96.8% (inactive). For the same compound, the GFP response vs DMSO in test [2] was 116% (inactive); in [4] it was 93% (inactive). In addition, the percent response of DMSO control in [3] is 111% (inactive). Further, the GFP response, % of DMSO in test [5] was 87.7% (inactive). The double positive events in test [6] was 60.2%. Further, the vesicle binding response in [6] was 260% (inactive). For the same compound, the results for the inhibition in [7], in [11] and in test [15] were 16.2% (inactive), 6.17% (inactive) and 15% (inactive), respectively. In addition, the superoxide response (% of plate) in test [8] is 88% (inactive). Moreover, the aptamer binding inhibition in [9] was -1% (inactive). Also, the response in [10] is 25.5% (inactive); in test [12], 0.45% (inactive). Moreover, the binding (% of control) in test [13] is 107% (inactive). In addition, the efflux inhibition (fraction of control) in [14] is 0.63 (active). In addition, the differentiation response in [16] is 10.6% (inactive).

On to `C[N+]1(C2CCC3CCCC2C3O)CCCCC1` (stereo not drawn), for which, in [1], the percent of DMSO control GFP was 108% (inactive). The GFP response vs DMSO in test [2] is 100% (inactive); in test [4] it was 82.8% (inactive). Moreover, in test [3], the percent response of DMSO control is 115% (inactive). Moreover, in test [5], the GFP response, % of DMSO is 103% (inactive). The double positive events in test [6] was 64.9%. For the same compound, the vesicle binding response in test [6] was 326% (inactive). Moreover, the inhibition in [7] is -2.53% (inactive); in test [11] it was -10.4% (inactive); in [15], 32% (inactive). Besides, the superoxide response (% of plate) in test [8] is 94.2% (inactive). In addition, the aptamer binding inhibition in test [9] was 1% (inactive). The response is -9.71% (inactive) in test [10] and 3.03% (inactive) in [12]. Moreover, the binding (% of control) in [13] is 99.3% (inactive). Further, in test [14], the efflux inhibition (fraction of control) was -0.1 (inactive). In test [16], the differentiation response is 4.15% (inactive).

On to `O=C(/C=C/Sc1ccccc1)c1ccccc1`, for which the percent of DMSO control GFP in test [1] is 106% (inactive). Also, the results for the GFP response vs DMSO in test [2] and in [4] were 101% (inactive) and 112% (inactive), respectively. In addition, in test [3], the percent response of DMSO control is 100% (inactive). Further, in test [5], the GFP response, % of DMSO is 94.6% (inactive). This compound displayed a double positive events in test [6] of 63.9%. Moreover, in test [6], the vesicle binding response is 263% (inactive). Moreover, the inhibition in [7] is -15% (inactive); in [11], 14.1% (inactive); in test [15], -13% (inactive). The superoxide response (% of plate) in test [8] is 109% (inactive). Also, the aptamer binding inhibition in [9] is -1% (inactive). Also, the response in test [10] is 28.9% (inactive); in test [12] it was -5.17% (inactive). In addition, in test [13], the binding (% of control) was 103% (inactive). The efflux inhibition (fraction of control) in [14] was -0.01 (inactive). Besides, in [16], the differentiation response was 37.4% (inactive).

On to `CC1(C#CC[N+]2(C)CCCCC2)CCC2C(O1)c1ccccc1OC2(C)C` (stereo not drawn), for which the percent of DMSO control GFP in test [1] was 103% (inactive). Also, the values for the GFP response vs DMSO in test [2] and in [4] were 102% (inactive) and 91.5% (inactive), respectively. The percent response of DMSO control in [3] is 107% (inactive). In addition, in test [5], the GFP response, % of DMSO was 106% (inactive). The same compound showed a double positive events in [6] of 60.2%. Moreover, the vesicle binding response in test [6] is 95.6% (inactive). In addition, the inhibition is -6.45% (inactive) in test [7], -11.4% (inactive) in test [11] and -6% (inactive) in test [15]. Further, in [8], the superoxide response (% of plate) was 101% (inactive). In addition, in [9], the aptamer binding inhibition is -11% (inactive). The response in [10] is 5.86% (inactive); in test [12] it was 2.59% (inactive). In addition, the binding (% of control) in test [13] was 101% (inactive). Further, the efflux inhibition (fraction of control) in test [14] was 0.07 (inactive). Besides, the differentiation response in test [16] is -10.4% (inactive).

As a reminder, the inhibition is the change of the read-out against control, counted positive when it falls.
